Here are results for six sequences from paper PMC4081100, “A DNA-binding-site landscape and regulatory network analysis for NAC transcription factors in Arabidopsis thaliana”.

Test in all cases: universal protein binding microarray (PBM); transcription factors of Arabidopsis thaliana; high values mean tight binding
In one assay the target is T1, GST-ANAC092(1-176) (Arabidopsis thaliana, UniProt Q9FKA0 1-176).
T1 sequence: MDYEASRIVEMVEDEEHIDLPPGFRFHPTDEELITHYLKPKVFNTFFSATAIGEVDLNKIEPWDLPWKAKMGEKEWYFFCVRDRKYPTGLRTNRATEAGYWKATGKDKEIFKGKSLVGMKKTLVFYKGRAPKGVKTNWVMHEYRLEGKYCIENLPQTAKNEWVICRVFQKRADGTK
As to conditions: protein: recombinant; tags: GST; chain copies: 2; dsDNA, one strand shown. The method in brief:
(§1)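 Binding is expressed as the normalised enrichment score (E-score). Proteins carrying a GST tag, whether NAC-domain, full-length or DNA-binding-domain forms, were induced in cells, and zinc acetate was added for zinc-finger proteins. After purification on glutathione–Sepharose 4B and quantification by A280 or anti-GST western blot, each was applied in duplicate at 200 to 500 nM final to custom all-10-mer Agilent 4 × 180K arrays made double-stranded by primer extension. Gapped and ungapped 8-mers were scored.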

The target in a further assay is GST-NTL6(1-168) (Arabidopsis thaliana, UniProt Q9SCK6 1-168). Conditions: protein: recombinant; tags: GST; chain copies: 2; dsDNA, one strand shown. The method in brief:
as §1

The target in another assay is T2, GST-ANAC019 NAC domain (Arabidopsis thaliana, UniProt Q9C932 14-162).
T2 sequence: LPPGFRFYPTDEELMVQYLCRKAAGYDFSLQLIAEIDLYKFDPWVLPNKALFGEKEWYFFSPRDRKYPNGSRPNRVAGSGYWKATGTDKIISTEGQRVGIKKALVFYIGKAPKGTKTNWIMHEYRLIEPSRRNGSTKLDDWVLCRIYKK
Conditions: protein: recombinant; tags: GST; chain copies: 2; dsDNA, one strand shown. In a few lines: as §1

Another assay addresses T3, GST-ANAC055(1-171) (Arabidopsis thaliana, UniProt Q9LDY8 1-171).
T3 sequence: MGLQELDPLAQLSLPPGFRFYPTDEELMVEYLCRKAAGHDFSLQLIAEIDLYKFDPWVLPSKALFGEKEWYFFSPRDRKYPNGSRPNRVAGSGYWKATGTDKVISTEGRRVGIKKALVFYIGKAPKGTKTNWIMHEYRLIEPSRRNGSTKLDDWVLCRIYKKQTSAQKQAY
Conditions: protein: recombinant; tags: GST; chain copies: 2; dsDNA, one strand shown. In a few lines:
as §1

In the next assay the target is T4, GST-ATAF1 NAC domain (Arabidopsis thaliana, UniProt Q39013 7-158).
T4 sequence: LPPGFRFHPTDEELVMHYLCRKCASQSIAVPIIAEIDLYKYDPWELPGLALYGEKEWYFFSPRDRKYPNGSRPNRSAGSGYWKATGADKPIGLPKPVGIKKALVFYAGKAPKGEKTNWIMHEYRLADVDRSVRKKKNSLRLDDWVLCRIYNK
As to conditions: protein: recombinant; tags: GST; chain copies: 2; dsDNA, one strand shown. In a few lines: as §1

For assay [1], the target named is T5, GST-ANAC092(1-285) full length (Arabidopsis thaliana, UniProt Q9FKA0 1-285).
T5 sequence: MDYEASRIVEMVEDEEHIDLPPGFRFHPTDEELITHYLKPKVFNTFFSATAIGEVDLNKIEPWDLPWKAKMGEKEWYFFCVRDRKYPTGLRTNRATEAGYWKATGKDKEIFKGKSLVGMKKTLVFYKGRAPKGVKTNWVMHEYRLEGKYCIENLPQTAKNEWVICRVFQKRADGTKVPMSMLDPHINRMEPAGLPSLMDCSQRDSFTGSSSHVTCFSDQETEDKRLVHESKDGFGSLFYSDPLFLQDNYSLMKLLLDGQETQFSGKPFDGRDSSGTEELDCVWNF
As to conditions: protein: recombinant; tags: GST; chain copies: 2; dsDNA, one strand shown. In a few lines:
as §1

The next assay has as its target T6, GST-NAP(1-166) (Arabidopsis thaliana, UniProt O49255 1-166).
T6 sequence: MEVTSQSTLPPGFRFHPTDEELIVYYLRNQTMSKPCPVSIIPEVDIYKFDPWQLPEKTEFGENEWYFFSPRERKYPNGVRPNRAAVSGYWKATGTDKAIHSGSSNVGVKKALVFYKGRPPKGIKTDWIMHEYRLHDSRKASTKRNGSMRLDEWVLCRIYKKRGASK
As to conditions: protein: recombinant; tags: GST; chain copies: 2; dsDNA, one strand shown. In a few lines: as §1

For another assay, the target named is T7, GST-NST2(1-184) (Arabidopsis thaliana, UniProt Q9M274 1-184).
T7 sequence: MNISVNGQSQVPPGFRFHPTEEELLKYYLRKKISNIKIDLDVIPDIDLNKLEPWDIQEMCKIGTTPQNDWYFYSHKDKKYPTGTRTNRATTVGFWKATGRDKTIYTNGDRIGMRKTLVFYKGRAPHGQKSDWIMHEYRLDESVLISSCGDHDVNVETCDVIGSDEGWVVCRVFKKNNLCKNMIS
As to conditions: protein: recombinant; tags: GST; chain copies: 2; dsDNA, one strand shown. In a few lines:
as §1

In another assay the target is T8, GST-NTL8 NAC domain (Arabidopsis thaliana, UniProt Q9XIN7 14-156).
T8 sequence: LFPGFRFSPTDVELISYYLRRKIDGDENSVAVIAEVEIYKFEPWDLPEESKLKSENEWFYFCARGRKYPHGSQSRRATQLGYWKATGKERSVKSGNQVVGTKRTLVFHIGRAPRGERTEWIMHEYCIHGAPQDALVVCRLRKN
As to conditions: protein: recombinant; tags: GST; chain copies: 2; dsDNA, one strand shown. In a few lines:
as §1

The target in the next assay is T9, GST-SND1(1-203) (Arabidopsis thaliana, UniProt Q9LPI7 1-203).
T9 sequence: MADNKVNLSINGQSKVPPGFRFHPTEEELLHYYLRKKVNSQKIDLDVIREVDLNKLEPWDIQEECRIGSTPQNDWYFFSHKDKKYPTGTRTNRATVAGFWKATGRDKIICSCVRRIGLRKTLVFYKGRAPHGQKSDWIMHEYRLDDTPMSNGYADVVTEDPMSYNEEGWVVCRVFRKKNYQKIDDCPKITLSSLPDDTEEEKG
Conditions: protein: recombinant; tags: GST; chain copies: 2; dsDNA, one strand shown. The method in brief: as §1

Another assay addresses T10, GST-VND3 NAC domain (Arabidopsis thaliana, UniProt Q9FH59 12-162).
T10 sequence: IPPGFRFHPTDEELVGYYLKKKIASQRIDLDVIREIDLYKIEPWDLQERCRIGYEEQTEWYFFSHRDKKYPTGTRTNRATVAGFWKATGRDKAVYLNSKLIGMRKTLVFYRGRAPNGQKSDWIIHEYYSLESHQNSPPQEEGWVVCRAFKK
Conditions: protein: recombinant; tags: GST; chain copies: 2; dsDNA, one strand shown. In a few lines:
as §1

The next assay has as its target T11, GST-VND7 NAC domain (Arabidopsis thaliana, UniProt Q9C8W9 9-158).
T11 sequence: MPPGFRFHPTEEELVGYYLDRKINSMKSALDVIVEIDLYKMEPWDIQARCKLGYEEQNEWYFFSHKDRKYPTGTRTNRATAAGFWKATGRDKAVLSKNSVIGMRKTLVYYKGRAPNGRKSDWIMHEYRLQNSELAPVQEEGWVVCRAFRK
As to conditions: protein: recombinant; tags: GST; chain copies: 2; dsDNA, one strand shown. In a few lines: as §1

A further assay has as its target GST-WRKY1(266-371) (Arabidopsis thaliana, UniProt Q9SI37 266-371). As to conditions: protein: recombinant; tags: GST; dsDNA, one strand shown. The method in brief:
as §1

Chain of GST-WRKY1(266-371) (Q9SI37 266-371): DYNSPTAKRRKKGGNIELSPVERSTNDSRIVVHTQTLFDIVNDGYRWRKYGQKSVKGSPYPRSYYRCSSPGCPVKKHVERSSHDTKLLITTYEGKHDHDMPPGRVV
Chain of GST-NTL6(1-168) (Q9SCK6 1-168): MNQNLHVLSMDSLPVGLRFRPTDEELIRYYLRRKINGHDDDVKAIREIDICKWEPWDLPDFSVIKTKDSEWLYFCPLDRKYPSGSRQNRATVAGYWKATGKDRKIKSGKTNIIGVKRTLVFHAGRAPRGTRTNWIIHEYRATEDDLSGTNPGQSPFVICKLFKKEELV

As for AATTACGT, the binding signal in the assay with GST-ANAC092(1-176) is 0.439 E-score; in the assay with GST-NTL6(1-168) it was 0.142 E-score; in the assay with GST-ANAC019 NAC domain it was 0.472 E-score; in the assay with GST-ANAC055(1-171), 0.446 E-score; in the assay with GST-ATAF1 NAC domain, 0.435 E-score; in [1] it was 0.421 E-score. For the same sequence, the binding signal came to 0.454 E-score with GST-NAP(1-166); 0.352 E-score in the assay with GST-NST2(1-184); 0.205 E-score with GST-NTL8 NAC domain; 0.42 E-score with GST-SND1(1-203); 0.47 E-score with GST-VND3 NAC domain; 0.46 E-score with GST-VND7 NAC domain. In addition, the binding signal in the assay with GST-WRKY1(266-371) turned out to be 0.185 E-score.
As to AGACGTGA, the binding signal with GST-ANAC092(1-176) was determined as 0.217 E-score; in the assay with GST-NTL6(1-168), 0.0777 E-score; with GST-ANAC019 NAC domain, 0.425 E-score; with GST-ANAC055(1-171) it was 0.368 E-score; in the assay with GST-ATAF1 NAC domain, 0.356 E-score; in [1], 0.272 E-score. Also, the binding signal was determined as 0.223 E-score with GST-NAP(1-166); 0.157 E-score with GST-NST2(1-184); 0.116 E-score in the assay with GST-NTL8 NAC domain; 0.25 E-score with GST-SND1(1-203); 0.358 E-score with GST-VND3 NAC domain; 0.348 E-score with GST-VND7 NAC domain. Also, the binding signal with GST-WRKY1(266-371) came to 0.116 E-score.
Consider ACGCAAAG, for which the binding signal was found to be 0.455 E-score with GST-ANAC092(1-176); 0.102 E-score with GST-NTL6(1-168); 0.273 E-score in the assay with GST-ANAC019 NAC domain; 0.228 E-score with GST-ANAC055(1-171); 0.256 E-score in the assay with GST-ATAF1 NAC domain; 0.452 E-score in assay [1]. Moreover, the binding signal stood at 0.295 E-score with GST-NAP(1-166); 0.331 E-score in the assay with GST-NST2(1-184); 0.19 E-score in the assay with GST-NTL8 NAC domain; 0.407 E-score in the assay with GST-SND1(1-203); 0.374 E-score in the assay with GST-VND3 NAC domain; 0.346 E-score in the assay with GST-VND7 NAC domain. Besides, the binding signal in the assay with GST-WRKY1(266-371) was 0.16 E-score.
Take AACGTAGA: the binding signal is 0.21 E-score with GST-ANAC092(1-176); 0.145 E-score with GST-NTL6(1-168); 0.0983 E-score with GST-ANAC019 NAC domain; 0.226 E-score in the assay with GST-ANAC055(1-171); 0.163 E-score with GST-ATAF1 NAC domain; 0.329 E-score in [1]. Also, the binding signal in the assay with GST-NAP(1-166) was found to be 0.0935 E-score; with GST-NST2(1-184), 0.34 E-score; with GST-SND1(1-203), 0.408 E-score; with GST-VND3 NAC domain, 0.206 E-score; in the assay with GST-VND7 NAC domain it was 0.184 E-score; with GST-WRKY1(266-371), 0.317 E-score.
In the case of GTAAGTCA, the binding signal in the assay with GST-ANAC092(1-176) worked out at 0.109 E-score; with GST-NTL6(1-168) it was 0.283 E-score; with GST-ANAC019 NAC domain it was 0.134 E-score; with GST-ANAC055(1-171), 0.228 E-score; in the assay with GST-ATAF1 NAC domain, 0.238 E-score; in [1] it was 0.268 E-score. The binding signal worked out at 0.0612 E-score in the assay with GST-NAP(1-166); 0.21 E-score with GST-NST2(1-184); 0.234 E-score in the assay with GST-SND1(1-203); 0.19 E-score with GST-VND3 NAC domain; 0.232 E-score in the assay with GST-VND7 NAC domain; 0.429 E-score in the assay with GST-WRKY1(266-371).
Turning to TTACGTAA, the binding signal with GST-ANAC092(1-176) came to 0.476 E-score; in the assay with GST-NTL6(1-168), 0.171 E-score; with GST-ANAC019 NAC domain it was 0.479 E-score; in the assay with GST-ANAC055(1-171), 0.478 E-score; with GST-ATAF1 NAC domain, 0.465 E-score; in assay [1] it was 0.469 E-score. Further, the binding signal with GST-NAP(1-166) came to 0.484 E-score; with GST-NST2(1-184), 0.433 E-score; with GST-NTL8 NAC domain, 0.411 E-score; with GST-SND1(1-203) it was 0.484 E-score; with GST-VND3 NAC domain, 0.483 E-score; with GST-VND7 NAC domain, 0.481 E-score. Also, the binding signal with GST-WRKY1(266-371) stood at 0.0521 E-score.
